Molecules are shown by their SMILES. Values joined by “and” are separate entries in the source; they are usually repeats but may differ in a detail not shown here. Identical values can stand only once. Inconclusive results are not listed. The source holds several records for some structures; these can differ, active in one and inactive in another. Active and inactive are the calls of the source. Unless noted, calls follow the shape of the full dose curve.

Assay [1] can be described thus: qHTS assay to identify small molecule agonists of the NFkB signaling pathway - cell viability counter screen (AID 1159515). Also: nearly all actives have a fitted effect of over 55% in size. Also: potency is read from the fitted curve at half-maximal effect. The procedure, abridged: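 Plate 2,000 NFkB-bla ME-180 cells/well; incubate overnight. Add compounds, 5 hr at 37 C. Add FRET substrate, 1.5 hr RT. Add CellTiter-Glo, 30 min RT; read luminescence.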
The nature of assay [2]: qHTS assay to identify small molecule agonists of the endoplasmic reticulum stress response signaling pathway (AID 1159516; active = well fitted activation curve with a large enough effect in the signal ratio in the repeat runs, not every such curve was filed as active; the % refers to the signal ratio; also: potency is read from the fitted curve at half-maximal effect; as to activation: % is scaled to controls: 0 for no effect and ±100 for the full control effect). An outline of the steps:
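Beta-lactamase expression from the ER stress response element in HeLa reporter cells is quantified with the LiveBLAzer B/G FRET substrate, read at 405 nm excitation after 2 hr at room temperature, following 5 hr compound treatment at 37 C.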

The nature of assay [3]: qHTS assay to identify small molecule agonists of the endoplasmic reticulum stress response signaling pathway - cell viability counter screen (AID 1159517). Also: nearly all actives have a fitted effect of over 50% in size. Also: potency is read from the fitted curve at half-maximal effect. An outline of the steps:
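Cytotoxicity of test compounds toward ESRE-bla HeLa cells was assessed after 5 hr exposure. The luminescent CellTiter-Glo signal was measured 30 min after reagent addition.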

Assay [4] can be described thus: qHTS assay to identify small molecule antagonists of the retinoid-related orphan receptor gamma (ROR-gamma) signaling pathway - cell viability counter screen (AID 1159520; active = well fitted curve in the direction sought with a large enough effect in the repeat runs; an effect the other way counts as inactive or inconclusive; also: nearly all actives have a fitted effect of over 50% in size; also: potency is read from the fitted curve at half-maximal effect). The procedure, abridged:
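Tet-on ROR gamma CHO cells (1,000/well) were plated 4 hr, given compounds in DMSO for 2 hr at 37 C, then induced with 1 uM final doxycycline for 16 hr. Viability was read as ATP by CellTiter-Glo luminescence after 30 min.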

The target of assay [5] is Nuclear receptor ROR-gamma (Homo sapiens) (UniProt P51449). Put plainly: qHTS assay to identify small molecule antagonists of the retinoid-related orphan receptor gamma (ROR-gamma) signaling pathway (AID 1159521; active = well fitted curve in the direction sought with a large enough effect in the repeat runs; an effect the other way counts as inactive or inconclusive; also: nearly all actives have a fitted effect of over 50% in size; also: potency is read from the fitted curve at half-maximal effect). An outline of the steps:
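CHO Tet-on RORγ, RORE-luc reporter. Cpd 2 h pre-incubation, then dox hyclate 1 uM final, 16 h, 37 C/5% CO2. ONE-Glo luminescence; decrease = antagonist.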

A short description of assay [6]: qHTS assay to identify small molecule agonists of the AP-1 signaling pathway - cell viability counter screen (AID 1159525). Also: nearly all actives have a fitted effect of over 55% in size. Also: potency is read from the fitted curve at half-maximal effect. The procedure, abridged: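 Each titration point was normalised to DMSO and tetra n-octyl ammonium bromide controls. The read was Cell Titer Glo luminescence after 30 min at RT, following 5 h compound exposure of ME-180 AP-1-bla cells at 37 °C.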

Assay [7] is described as follows: qHTS assay to identify small molecule agonists of the AP-1 signaling pathway (AID 1159526). Also: % is scaled to controls: 0 for no effect and ±100 for the full control effect.
Assay [8] is described as follows: qHTS assay to identify small molecule agonists of the RXR signaling pathway - cell viability counter screen (AID 1159529; active = well fitted curve in the direction sought with a large enough effect in the repeat runs; an effect the other way counts as inactive or inconclusive; also: nearly all actives have a fitted effect of over 50% in size; also: potency is read from the fitted curve at half-maximal effect). An outline of the steps: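 HEK 293T RXRa-bla cells, 2% CS-FBS; 5 h settle; cpd 16 h 37 C, 5% CO2; CellTiter-Glo 30 min RT, luminescence. Tetraoctyl ammonium bromide as positive control.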
Assay [9] addresses Retinoic acid receptor RXR-alpha (Homo sapiens) (UniProt P19793). Put plainly: qHTS assay to identify small molecule agonists of the RXR signaling pathway (AID 1159527). Also: nearly all actives have a fitted effect of over 35% in size. Also: potency is read from the fitted curve at half-maximal effect. As to activation: % is scaled to controls: 0 for no effect and ±100 for the full control effect. The procedure, abridged: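 Read-out: beta-lactamase FRET ratio (405 nm excitation, 460 and 530 nm emission) after 2 hr substrate loading at room temperature. Cells were RXR-alpha-UAS-bla HEK 293T treated with compounds for 16 hr in 2% charcoal-stripped FBS medium.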

Chain of Retinoic acid receptor RXR-alpha (Homo sapiens) (P19793 whole entry, looked up): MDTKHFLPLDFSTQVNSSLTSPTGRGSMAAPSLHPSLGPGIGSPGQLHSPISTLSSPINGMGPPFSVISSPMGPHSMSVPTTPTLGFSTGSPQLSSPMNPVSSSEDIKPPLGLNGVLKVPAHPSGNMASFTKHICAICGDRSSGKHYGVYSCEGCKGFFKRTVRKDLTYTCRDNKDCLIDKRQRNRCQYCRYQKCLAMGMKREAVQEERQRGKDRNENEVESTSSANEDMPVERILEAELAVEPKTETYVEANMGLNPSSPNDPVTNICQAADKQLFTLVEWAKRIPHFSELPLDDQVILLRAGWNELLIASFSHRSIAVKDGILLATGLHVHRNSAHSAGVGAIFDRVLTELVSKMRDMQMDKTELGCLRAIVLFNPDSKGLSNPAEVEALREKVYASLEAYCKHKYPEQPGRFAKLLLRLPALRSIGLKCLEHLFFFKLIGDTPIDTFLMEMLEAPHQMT

Take `CN1[C@@H]2CC(OC(=O)[C@H](CO)c3ccccc3)C[C@H]1[C@@H]1O[C@@H]12` (stereo partly specified): the Potency result in assay [1], in assay [2], in assay [3], in assay [4], in assay [5] and in [6] was “inactive” in each case. Also, the Potency entry in [7] and in assay [8] was “inactive” each time.

In the case of `CCCCCCc1ccc(O)cc1O`, the Potency entry in assay [1], in [2], in assay [3], in [5] and in assay [9] was “inactive” each time. In addition, the Potency was 61.3 µM (active) and inactive in assay [4]; 43.8 µM (active) and inactive in assay [6]; 49.1 µM (active) and 54.9 µM (active) in [8].

Consider `COc1ccc2c(c1)c(CC(=O)O)c(C)n2C(=O)c1ccc(Cl)cc1`, for which the Potency result in assay [1], in assay [2], in [3], in assay [4], in assay [6] and in [7] was “inactive” throughout. In assay [8], the Potency result was “inactive”.

Regarding `Cc1ccc(S(=O)(=O)O)cc1`, the Potency entry in assay [1], in assay [2], in [3], in [4], in [6] and in [7] was “inactive” in each case. Further, the Potency entry in assay [9] and in assay [8] was “inactive” in each case.

With `CCCCCCCCCCCC[N+](C)(C)Cc1ccccc1`, the Potency was 53.9 µM (active) and 47.4 µM (active) and 23.9 µM (active) in assay [1]; 17 µM (active) and 21.2 µM (active) and 26.8 µM (active) in [3]; 67.3 µM (active) and 66.4 µM (active) and inactive in assay [4]; 47.6 µM (active) and 21.1 µM (active) in [5]; 23.9 µM (active) in assay [6]; 6.78 µM (active) and 8.43 µM (active) and 1.69 µM (active) in [8].

For `CC(=O)CCC(=O)O`, the Potency result in assay [1], in [2], in [3], in [4], in [5] and in assay [6] was “inactive” each time. Also, the Potency result in assay [7], in assay [9] and in assay [8] was “inactive” in each case.

With `CCCCC1(COC(=O)CCC(=O)O)C(=O)N(c2ccccc2)N(c2ccccc2)C1=O`, the Potency entry in assay [1], in assay [2], in assay [3], in [4], in [5] and in assay [6] was “inactive” in each case. Further, the Potency result in [7], in assay [9] and in assay [8] was “inactive” each time.

Regarding `Nc1ccc(S(N)(=O)=O)cc1`, the Potency result in [1], in assay [2], in [3], in assay [4], in [6] and in [7] was “inactive” in each case. In assay [8], the Potency entry is “inactive”. Further, the Potency in assay [9] is 5.52 µM (active) and inactive.

Take `Cc1cc(C)nc(NS(=O)(=O)c2ccc(N)cc2)n1`: the Potency result in [1], in [2], in assay [3], in assay [4], in [6] and in [7] was “inactive” each time. Moreover, the Potency result in assay [8] was “inactive”. Besides, the Potency in [9] was 14 µM (active) and inactive.

In the case of `COc1ccc(CN(CCN(C)C)c2ccccn2)cc1`, the Potency entry in assay [1], in assay [2], in assay [3], in assay [4], in assay [5] and in [6] was “inactive” throughout. Moreover, the Potency entry in assay [9] is “inactive”. Also, in [8], the Potency is 40.2 µM (active) and inactive.

As for `CNNCc1ccc(C(=O)NC(C)C)cc1`, the Potency entry in [1], in [2], in assay [3], in [4], in assay [6] and in assay [7] was “inactive” throughout. The Potency entry in [9] and in [8] was “inactive” each time.

As for `O=C1c2c(O)cccc2Cc2cccc(O)c21`, the Potency entry in assay [1], in assay [3], in assay [4], in assay [5], in assay [6] and in assay [7] was “inactive” in each case. Further, the Potency result in assay [9] and in assay [8] was “inactive” in each case.

Consider `CC/C(=C(\c1ccccc1)c1ccc(OCCN(C)C)cc1)c1ccccc1`, for which the Potency in [1] was 26.8 µM (active) [middle of 5 runs]; in [3], 49 µM (active) [middle of 4 runs]; in assay [4] it was 61.1 µM (active) [middle of 4 runs]; in assay [5], 27.5 µM (active) [middle of 5 runs]; in [6] it was 23.9 µM (active) [middle of 5 runs]; in [8], 15.5 µM (active) [middle of 5 runs].

As to `CC(=O)CC(c1ccccc1)c1c(O)c2ccccc2oc1=O` (stereo unspecified), the Potency result in [1], in assay [2], in assay [3], in assay [4], in assay [5] and in assay [6] was “inactive” in each case. Further, the Potency result in assay [7] and in assay [8] was “inactive” each time.

For the compound `O=C1NS(=O)(=O)c2ccccc21`, the Potency result in assay [1], in [2], in assay [3], in [4], in assay [5] and in [6] was “inactive” throughout. Besides, the Potency result in [7] and in assay [8] was “inactive” in each case.

Take `CN(C)C(=S)SC(=S)N(C)C`: the Potency was 5.02 µM (active) and 977 nM (active) and 6.74 µM (active) in [1]; 2.37 µM (active) in assay [4]; 703 nM (active) and 770 nM (active) and 1.06 µM (active) in assay [5]; 11.2 µM (active) and 5.49 µM (active) and 16.9 µM (active) in assay [6]; 5.02 µM (active) and 3.89 µM (active) and 1.9 µM (active) in assay [8]. In addition, the Potency entry in assay [3] is “inactive”.

As to `CC1(C)S[C@@H]2[C@H](NC(=O)[C@H](N)c3ccccc3)C(=O)N2[C@H]1C(=O)O`, the Potency result in assay [1], in assay [2], in [3], in [4], in assay [6] and in [7] was “inactive” throughout. The Potency entry in assay [9] and in [8] was “inactive” each time.

For `CCc1nc(N)nc(N)c1-c1ccc(Cl)cc1`, the Potency result in assay [1], in assay [2], in [3], in [4], in assay [5] and in [6] was “inactive” in each case. Further, the Potency result in assay [9] is “inactive”.

On to `Cc1ncc([N+](=O)[O-])n1C`, for which the Potency entry in assay [1], in assay [2], in assay [3], in [4], in assay [6] and in [7] was “inactive” each time. The Potency result in [9] and in assay [8] was “inactive” throughout.

Take `CN(N=O)C(=O)N[C@@H]1[C@@H](O)[C@H](O)[C@@H](CO)O[C@@H]1O`: the Potency result in [1], in assay [2], in [3], in assay [4], in assay [5] and in assay [6] was “inactive” in each case. Also, the Potency entry in assay [7], in assay [9] and in assay [8] was “inactive” each time.

As to `Cc1cc(=O)oc2cc(O)ccc12`, the Potency result in assay [1], in assay [3], in [4], in [6], in assay [7] and in assay [8] was “inactive” each time. The Potency in assay [2] is 49 µM (active) and 19 µM (active); in [9], 43.6 µM (active).

Take `CC(O)(P(=O)(O)O)P(=O)(O)O`: the Potency entry in assay [1], in [2], in assay [3], in [4], in assay [6] and in assay [7] was “inactive” each time. Moreover, the Potency result in assay [9] and in [8] was “inactive” throughout.

These data come from PubChem BioAssay (Tox21).
